Data as given in PubChem BioAssay (EPA / NIEHS).
Records with an inconclusive call do not appear. Active and inactive are the calls of the source. How the source made its calls, unless noted: active means hit-call score of the fitted dose curve at least 0.9, where 1 is the maximum; inactive means score below 0.9.

What was measured:
[1] = read-out: Monocyte Chemoattractant Protein-1 (MCP1), CCL2 (gene 6347); test: BSK_LPS_MCP1: BioMAP Diversity Plus: LPS Assay for Monocyte Chemoattractant Protein-1 (MCP1) Biomarker Activity (AID 2283081); conditions: primary human HUVEC with PBMC; actives raise or lower the signal;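 on AC50: secreted MCP-1 protein quantified by ELISA in culture supernatant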
Method in brief: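 Human endothelial–PBMC co-cultures were dosed with chemical, then LPS-driven MCP-1 levels were quantified by ELISA at 24 h. Activity in either direction was fitted versus DMSO negative control.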

[2] = BSK_LPS_PGE2: BioMAP Diversity Plus: LPS Assay for Prostaglandin E2 (PGE2) Biomarker Activity (AID 2283082); conditions: primary human HUVEC with PBMC; actives raise or lower the signal
Method in brief: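 PGE2 release measured by ELISA in an LPS-activated co-culture of human umbilical vein endothelial cells and peripheral blood mononuclear cells, read at 24 h post-dosing. DMSO served as baseline for bidirectional curve fitting.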

[3] = read-out: Macrophage colony-stimulating factor (MCSF), CSF1 (gene 1435); test: BSK_LPS_MCSF: BioMAP Diversity Plus: LPS Assay for Macrophage colony-stimulating factor (MCSF) Biomarker Activity (AID 2283083); conditions: primary human HUVEC with PBMC; actives raise or lower the signal
Method in brief: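 ELISA readout of M-CSF after 24 h compound exposure in a human endothelial/PBMC co-culture. Activity, in either direction, is fitted relative to DMSO vehicle.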

[4] = read-out: Tissue Factor, F3 (gene 2152); test: BSK_LPS_TissueFactor: BioMAP Diversity Plus: LPS Assay for Tissue Factor Biomarker Activity (AID 2283084); conditions: primary human HUVEC with PBMC; actives raise or lower the signal
Method in brief: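 ELISA signal for cell-surface Tissue Factor (CD142) was read 24 h after compound dosing of an LPS-stimulated human endothelial–PBMC primary co-culture. Gain or loss of signal was scored relative to DMSO.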

[5] = read-out: Tumor necrosis factor (Homo sapiens) (UniProt P01375); test: BSK_LPS_TNFa: BioMAP Diversity Plus: LPS Assay for Tumour Necrosis Factor alpha (TNFa) Biomarker Activity (AID 2283085); conditions: primary human HUVEC with PBMC; actives raise or lower the signal;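 on AC50: TNFa protein level quantified by ELISA in the co-culture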
Method in brief: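 TNFa was quantified by ELISA in LPS-activated co-cultures of human endothelial cells and PBMC, 24 h post-dosing. Both increases and decreases versus DMSO were fitted.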

[6] = read-out: Vascular cell adhesion molecule 1 (VCAM1), VCAM1 (gene 7412); test: BSK_LPS_VCAM1: BioMAP Diversity Plus: LPS Assay for Vascular cell adhesion molecule 1 (VCAM1) Biomarker Activity (AID 2283086); conditions: primary human HUVEC with PBMC; actives raise or lower the signal
Method in brief: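 VCAM-1 quantified by ELISA in an LPS-activated co-culture of human endothelial cells and peripheral blood mononuclear cells, read 24 h post-treatment. Fitted in both directions versus DMSO; parallel SRB staining flags overt cytotoxicity.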

CD38, CD38 (gene 952) = test: BSK_SAg_CD38: BioMAP Diversity Plus: SAg Assay for CD38 Biomarker Activity (AID 2283087); conditions: primary human HUVEC with PBMC; actives raise or lower the signal
Method in brief: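 CD38 quantified by ELISA (fluorescence) in a superantigen-activated endothelial cell–PBMC co-culture at 24 h post-dose. Activity fitted in both directions relative to DMSO; parallel SRB and Alamar Blue cytotoxicity read-outs.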

CD40, CD40 (gene 958) = test: BSK_SAg_CD40: BioMAP Diversity Plus: SAg Assay for CD40 Biomarker Activity (AID 2283088); conditions: primary human HUVEC with PBMC; actives raise or lower the signal
Method in brief: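 Compounds were dosed onto a human primary endothelial–PBMC co-culture, and after 24 h CD40 was quantified by ELISA using a fluorescence signal. Activity in either direction was fitted relative to DMSO.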

[7] = read-out: Monocyte Chemoattractant Protein-1 (MCP1), CCL2 (gene 6347); test: BSK_SAg_MCP1: BioMAP Diversity Plus: SAg Assay for Monocyte Chemoattractant Protein-1 (MCP1) Biomarker Activity (AID 2283090); conditions: primary human HUVEC with PBMC; actives raise or lower the signal
Method in brief: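 Values derive from bidirectional fitting of ELISA-measured MCP1 against DMSO controls. Readings were taken 24 h after dosing human vascular endothelial cells co-cultured with peripheral blood mononuclear cells under superantigen stimulation.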

[8] = read-out: E-selectin (Homo sapiens) (UniProt P16581); test: BSK_SAg_Eselectin: BioMAP Diversity Plus: SAg Assay for Eselectin Biomarker Activity (AID 2283091); conditions: primary human HUVEC with PBMC; actives raise or lower the signal
Method in brief: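 Co-culture: HUVEC + PBMC. Dose compound; 24 h. ELISA for E-selectin. Bidirectional fit vs DMSO.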

[9] = read-out: Monokine induced gamma interferon (MIG), CXCL9 (gene 4283); test: BSK_SAg_MIG: BioMAP Diversity Plus: SAg Assay for Monokine induced gamma interferon (MIG) Biomarker Activity (AID 2283092); conditions: primary human HUVEC with PBMC; actives raise or lower the signal
Method in brief: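 HUVEC plus human PBMC co-culture, chemicals dosed and MIG (CXCL9) quantified by ELISA at 24 h. Bidirectional curve fitting against DMSO as negative control and baseline, so both gain and loss of signal count as activity.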

[10] = BSK_SAg_PBMCCytotoxicity: PBMC Cytotoxicity Assessment in the BioMAP Diversity Plus: SAg Assay (AID 2283093); conditions: primary human HUVEC with PBMC;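 further: fitted both ways against DMSO so a hit may be loss or gain of signal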;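 on AC50: PBMC superantigen activated with SEB plus TSST-1 one hour after compound addition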
Method in brief: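 PBMC viability by Alamar Blue reduction, fluorescence read at 546/580 nm after 6 h dye exposure. Cells were dosed 1 h before SEB plus TSST-1 activation (20 ng/mL final each), then held 90 h; endothelial/PBMC human co-culture.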

[11] = read-out: Interleukin-8 (IL8), CXCL8 (gene 3576); test: BSK_SAg_IL8: BioMAP Diversity Plus: SAg Assay for Interleukin-8 (IL8) Biomarker Activity (AID 2283094); conditions: primary human HUVEC with PBMC; actives raise or lower the signal
Method in brief: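 ELISA readout of IL-8 from a superantigen-activated endothelial/PBMC primary human co-culture, taken 24 h post-dosing and fitted in both directions against DMSO; parallel SRB total-protein staining flags overt cytotoxicity.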

[12] = BSK_SAg_Proliferation: Cell Proliferation Assessment in the BioMAP Diversity Plus: SAg Assay (AID 2283095); conditions: primary human HUVEC with PBMC;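 further: relative cell number as total protein by SRB absorbance in sub-confluent culture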
Method in brief: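 Relative cell number in the endothelial cell/PBMC co-culture was quantified at 96 h by SRB staining (0.1% SRB, 10% TCA fixation, read at 560 nm). Curves were fitted in both directions relative to DMSO baseline.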

[13] = BSK_SAg_SRB: Viability Assessment in the BioMAP Diversity Plus: SAg Assay (AID 2283096); conditions: primary human HUVEC with PBMC;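 further: cells read one day after compound addition; hits may be either gain or loss of signal compared with DMSO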
Method in brief: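 Compounds were added to a human vascular co-culture of umbilical vein endothelium and PBMC. After 24 h, parallel cultures were fixed with 10% TCA, stained with 0.1% sulforhodamine B and read at 560 nm. Gain or loss of signal was fitted relative to DMSO.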

CD69, CD69 (gene 969) = test: BSK_SAg_CD69: BioMAP Diversity Plus: SAg Assay for CD69 Biomarker Activity (AID 2283089); conditions: primary human HUVEC with PBMC; actives raise or lower the signal;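 on AC50: cell surface CD69 protein quantified by ELISA with fluorescence detection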
Method in brief: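 HUVEC co-cultured with PBMC were dosed with chemical, and CD69 was measured by ELISA with fluorescence read-out 24 h later. Bidirectional curve fitting used DMSO as negative control and activity baseline.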

[14] = biological target: human CYP2D6, CYP2D6 (gene 1565) (UniProt P10635); test: NVS_ADME_hCYP2D6: NovaScreen (NVS) CYP450-related Enzyme Activity (ADME) Assay for human CYP2D6 (AID 2283107; active means hit-call score of the fitted dose curve at least 0.9, where 1 is the maximum)
Method in brief: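 Insect-cell recombinant enzyme + fluorogenic substrate, cell-free; 1 h incubation; fluorescence intensity readout. Acetonitrile = neg. ctrl/baseline. Single-point 10 uM, duplicate; follow-up concentration series.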

[15] = biological target: Cytochrome P450 3A4 (Homo sapiens) (UniProt P08684); test: NVS_ADME_hCYP3A4: NovaScreen (NVS) CYP450-related Enzyme Activity (ADME) Assay for human CYP3A4 (AID 2283110; active means hit-call score of the fitted dose curve at least 0.9, where 1 is the maximum)
Method in brief: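 Recombinant CYP3A4 from insect cells, fluorescence enzyme read-out, 0.33 h after chemical addition. Acetonitrile = negative control/baseline. Primary HTS: 10 uM in duplicate; actives re-tested in concentration series.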

Measured: AC50

Chain of E-selectin (Homo sapiens) (P16581 whole entry, looked up): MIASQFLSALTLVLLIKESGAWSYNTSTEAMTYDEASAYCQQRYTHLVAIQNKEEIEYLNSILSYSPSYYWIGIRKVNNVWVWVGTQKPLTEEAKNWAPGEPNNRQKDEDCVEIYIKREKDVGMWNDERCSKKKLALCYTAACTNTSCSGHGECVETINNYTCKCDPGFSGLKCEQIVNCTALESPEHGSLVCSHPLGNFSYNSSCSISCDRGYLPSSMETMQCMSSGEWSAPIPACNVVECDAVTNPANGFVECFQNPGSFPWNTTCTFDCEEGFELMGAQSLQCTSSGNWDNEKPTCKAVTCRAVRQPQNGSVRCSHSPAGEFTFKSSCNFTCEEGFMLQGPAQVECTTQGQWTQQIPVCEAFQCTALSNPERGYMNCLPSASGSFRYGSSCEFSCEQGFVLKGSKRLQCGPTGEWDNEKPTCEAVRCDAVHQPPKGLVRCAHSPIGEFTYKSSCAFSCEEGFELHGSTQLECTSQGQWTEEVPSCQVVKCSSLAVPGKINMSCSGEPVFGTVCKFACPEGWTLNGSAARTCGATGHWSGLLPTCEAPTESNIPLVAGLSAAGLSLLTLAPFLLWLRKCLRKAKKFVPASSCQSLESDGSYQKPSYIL
Chain of Tumor necrosis factor (Homo sapiens) (P01375 whole entry, looked up): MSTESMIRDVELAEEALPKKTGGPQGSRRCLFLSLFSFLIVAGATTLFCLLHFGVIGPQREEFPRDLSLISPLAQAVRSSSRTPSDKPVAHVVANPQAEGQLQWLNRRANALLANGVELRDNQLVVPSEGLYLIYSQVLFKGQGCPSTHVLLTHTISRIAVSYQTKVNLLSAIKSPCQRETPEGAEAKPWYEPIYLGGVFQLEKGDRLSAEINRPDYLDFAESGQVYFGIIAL
Chain of Cytochrome P450 3A4 (Homo sapiens) (P08684 whole entry, looked up): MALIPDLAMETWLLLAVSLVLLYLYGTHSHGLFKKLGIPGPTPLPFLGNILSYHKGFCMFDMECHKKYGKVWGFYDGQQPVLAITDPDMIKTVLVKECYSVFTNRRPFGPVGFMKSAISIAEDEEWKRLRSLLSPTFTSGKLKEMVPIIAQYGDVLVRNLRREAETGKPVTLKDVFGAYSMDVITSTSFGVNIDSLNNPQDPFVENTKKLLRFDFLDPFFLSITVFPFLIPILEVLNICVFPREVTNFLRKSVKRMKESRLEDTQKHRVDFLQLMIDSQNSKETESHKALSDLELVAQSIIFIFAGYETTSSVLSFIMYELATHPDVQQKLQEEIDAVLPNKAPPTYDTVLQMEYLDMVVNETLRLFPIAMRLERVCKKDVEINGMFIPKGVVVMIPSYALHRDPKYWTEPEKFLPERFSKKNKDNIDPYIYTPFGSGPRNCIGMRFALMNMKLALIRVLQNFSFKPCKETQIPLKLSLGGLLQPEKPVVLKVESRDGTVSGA
Chain of human CYP2D6, CYP2D6 (gene 1565) (P10635 whole entry, looked up): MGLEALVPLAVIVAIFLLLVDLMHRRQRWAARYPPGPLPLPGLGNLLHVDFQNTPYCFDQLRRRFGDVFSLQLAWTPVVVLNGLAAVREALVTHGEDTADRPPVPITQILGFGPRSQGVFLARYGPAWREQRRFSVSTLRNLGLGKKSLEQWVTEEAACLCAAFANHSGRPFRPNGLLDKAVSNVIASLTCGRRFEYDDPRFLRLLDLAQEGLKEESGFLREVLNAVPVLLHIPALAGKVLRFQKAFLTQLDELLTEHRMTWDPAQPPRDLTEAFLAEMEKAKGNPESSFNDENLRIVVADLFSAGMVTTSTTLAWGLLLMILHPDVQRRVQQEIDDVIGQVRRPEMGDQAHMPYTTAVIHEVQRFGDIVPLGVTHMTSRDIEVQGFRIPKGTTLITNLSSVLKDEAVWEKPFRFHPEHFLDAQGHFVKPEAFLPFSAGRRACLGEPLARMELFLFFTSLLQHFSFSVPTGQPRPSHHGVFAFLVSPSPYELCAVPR

C#C[C@]1(O)CC[C@H]2[C@@H]3CCc4cc(OC)ccc4[C@H]3CC[C@@]21C
active: [1] 0.0185 µM | [5] 34.6 µM | CD38, CD38 (gene 952) 27.1 µM | [10] 33.4 µM | [12] 30.4 µM
inactive: [2] | [3] | [4] | [6] | CD40, CD40 (gene 958) | [7] | [8] | [9] | [11] | [13]

CCCCCCC(C)OC(=O)CCCCC(=O)OC(C)CCCCCC (configuration not stated)
inactive: [1] | [2] | [3] | [4] | [6] | CD38, CD38 (gene 952) | CD40, CD40 (gene 958) | CD69, CD69 (gene 969) | [7] | [8] | [9] | [10] | [11] | [12] | [13]
active: [5] 25.3 µM

CC(=O)Nc1ccc(N=Nc2cc(C)ccc2O)cc1
active: [6] 5.06 µM | CD38, CD38 (gene 952) 7.17 µM | CD69, CD69 (gene 969) 5.73 µM | [12] 11 µM | [14] 2.96 µM | [15] 5 µM
inactive: [1] | [2] | [3] | [4] | [5] | CD40, CD40 (gene 958) | [8] | [9] | [10] | [11] | [13]

FC(F)(Br)C(F)(F)C(F)(F)C(F)(F)C(F)(F)C(F)(F)Br
inactive: [1] | [2] | [3] | [4] | [5] | [6] | CD38, CD38 (gene 952) | CD40, CD40 (gene 958) | [7] | [8] | [9] | [10] | [11] | [12] | [13]

CCCCCCCCC(F)(F)C(F)(F)C(F)(F)C(F)(F)C(F)(F)C(F)(F)F
inactive: [1] | [2] | [3] | [4] | [5] | [6] | CD38, CD38 (gene 952) | CD40, CD40 (gene 958) | [8] | [9] | [10] | [11] | [12] | [13]
